Only some compounds are listed: those with a hit (about 5.6% of all), similar ones and a draw of the others.
Six1-Eya2 blk – inhibitors of human Six1/Eya2 interaction. AlphaScreen GST-Six1/His-Eya2 binding, biochemical; stronger effect = lower value. Q15475+O00167. activity change, % (test concentration not listed). actives 0.56% (n = 360,000). AID 651725; in the data active = activity change below about -65%; inconclusive = mostly about -30% to -63%
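Six1/Eya2 binding was read as AlphaScreen signal after compounds were pinned into GST-Six1 plus His-tagged Eya2 (5X stock 250/500 nM) in pH 8.0 Tris/NaCl/TCEP buffer, beads added, then incubated 1 h, 37 C, dark.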
CtBP-E1A blk – inhibitors of CtBP/E1A interaction; AlphaScreen GST-E1A/His-CtBP binding, 1536-well; stronger effect = lower value; activity change, % (test concentration not listed); actives 0.49% (n = 340,000); in the data active = activity change below about -65%; inconclusive = mostly about -30% to -63%
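Steps: dispense buffer (Tris pH 8.0, NaCl 300 mM, TCEP 1 mM, BSA, Tween 20); add 5X protein mix (GST-E1A, His-CtBP, 125 nM each); pin 23 nL compound; 2 h at 37 °C, dark; add 5X beads (50 ug/mL); 1 h; read.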
PKM2 act – activators of human pyruvate kinase M2. Potency, µM (top dose mostly 57.5 µM), for inactives: at the highest dose activation, hits mostly activators. purified PKM2, Kinase-Glo ATP luminescence, activation; response scale: 0% is enzyme alone, no compound. AID 1631. P14618. actives 0.34% (n = 260,000); also: potency is read from the fitted curve at half-maximal effect; nearly all actives have a fitted effect of over 55% in size
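ATP formation by purified human PK-M2, quantified via coupled luciferase luminescence after 1 h at room temperature with 0.1 mM ADP and 0.5 mM PEP final.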
Gal4-VP16 FLuc – counter-screen for ROR gamma inhibitors: Gal4-VP16 reporter | Drosophila S2 Gal4-VP16 UAS-luciferase, luminescence, 20 h | Potency, µM (series often up to 53.6 µM), inactives show top-dose activity, negative = inhibition, hits mostly inhibitors | AID 2546 | actives 3.5% (n = 310,000);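 also: Gal4-VP16 expression switched on by copper sulfate through the metallothionein promoter; potency is read from the fitted curve at half-maximal effect; nearly all actives have a fitted effect of over 50% in size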
RORg inh – blocks mouse ROR gamma transcriptional activity; Drosophila S2 Gal4-RORgamma UAS-luciferase reporter, 20 h; Potency, µM (titrated, usually from 53.6 µM), without a hit: at the top dose activity change, negative = inhibition, hits mostly inhibitors; actives 5.4% (n = 310,000); also: potency is read from the fitted curve at half-maximal effect; nearly all actives have a fitted effect of over 60% in size
Target sequence (P51450 whole entry, looked up, the tested form may be a part): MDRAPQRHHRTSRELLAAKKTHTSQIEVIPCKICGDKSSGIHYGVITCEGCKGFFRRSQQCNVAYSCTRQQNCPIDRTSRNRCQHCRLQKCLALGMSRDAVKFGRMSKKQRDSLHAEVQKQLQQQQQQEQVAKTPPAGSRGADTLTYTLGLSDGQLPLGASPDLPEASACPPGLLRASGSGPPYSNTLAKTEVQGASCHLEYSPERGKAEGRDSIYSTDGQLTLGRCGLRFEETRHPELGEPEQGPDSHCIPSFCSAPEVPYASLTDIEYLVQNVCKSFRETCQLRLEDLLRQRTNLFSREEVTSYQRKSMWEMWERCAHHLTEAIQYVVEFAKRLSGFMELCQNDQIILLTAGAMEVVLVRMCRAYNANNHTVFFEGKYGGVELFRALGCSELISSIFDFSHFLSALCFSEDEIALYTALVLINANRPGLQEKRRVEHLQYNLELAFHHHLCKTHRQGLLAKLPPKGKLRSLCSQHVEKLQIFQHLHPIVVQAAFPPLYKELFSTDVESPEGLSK
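Stably transfected Drosophila Schneider cells are the test system, with ROR gamma fused to Gal4 and luciferase under UAS control; luminescence is read after 20 hr of 700 uM copper sulfate induction at ambient temperature.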
An asterisk follows results filed as active; ? = inconclusive; . = no result given; [ ] = remark or other dose. Unless noted, calls follow the shape of the dose curve; as a rule, active = well fitted curve in the direction sought with a large enough effect; inconclusive = small, poorly fitted or top-dose-only effect, or another doubt; inactive = no such curve, though single readings can be large; an effect the other way counts as inactive or inconclusive. % is scaled to controls: 0 for no effect and ±100 for the full control effect.

SMILES	Six1-Eya2 blk	CtBP-E1A blk	PKM2 act	Gal4-VP16 FLuc	RORg inh
COc1ccc(Cl)cc1NC(=S)Nc1cccc(C)c1	-7	-4	-3%	?	11µM*
Cc1ccc(CNc2ccc([N+](=O)[O-])cc2C(N)=O)cc1	-7	0	.	.	.
O=C(CCN1Cc2ccccc2C1)c1ccc2c(c1)OCCO2	-1	6	22%	16µM*	13µM*
CCCCc1ccc(NC(=S)NCc2cccs2)cc1	-8	4	11%	?	2.2µM*
C/C(=N\N=C1/NC(=O)C(C)S1)c1ccco1 (stereo not drawn)	23	5	0%	-18%	11µM*
COc1ccc(-c2cc3cccc(OC)c3oc2=O)cc1	7	9	.	?	10µM*
Cc1cccnc1NC(=S)NCc1ccco1	5	-6	-4%	?	2µM*
COc1ccc(OCC(=O)NC(=S)NNC(=O)COc2ccc(Br)cc2Cl)cc1	-3	0	-6%	3%[10 µM]	10µM*
O=C(Nc1ccc(Br)cc1)c1ccc(F)c(S(=O)(=O)NCc2cccs2)c1	-17	1	-4%	10µM*	?
Cc1[nH]c(=S)sc1Cc1ccc(Cl)c(Cl)c1	.	.	8%	?	16µM*
COc1ccc(NC(=S)N/N=C/c2cccn2Cc2ccccc2F)cc1	-3	0	2%	1.4µM*	0.28µM*
COc1cc(C(=O)NCC(=O)Nc2c(C)cccc2C)ccc1OCC(=O)N1CCOCC1	-3	0	.	.	.
N/C(=N\OC(=O)/C=C/c1ccccc1Cl)c1ccccn1	-18	?	-30%	-25%[10 µM]	11µM*
COc1ccccc1NC(=O)CCSc1nc(C)cs1	2	.	-10%	.	.
O=C(Nc1nnc(-c2ccncc2)o1)c1cccc(N2C(=O)CCC2=O)c1	?	-3	-2%	10%	-26%
O=C(CN1CCCCC1)Nc1nnc(-c2ccc([N+](=O)[O-])cc2)s1	-19	-8	1%	-15%	10µM*
CCSc1cc(C)nc2c(-c3ccccc3)cnn12	9	.	0%	-6%	-15%
Cc1ccc(C(=O)O/N=C(\N)c2ccccn2)cc1C	17	-12	-32%	11µM*	8.9µM*
COc1c[nH]n(-c2ccccc2)c(=O)c1=O	22	1	.	.	.
N#CC1=C(N)SC2(CCCCC2)SC1c1ccccc1 (stereo not drawn)	-9	0	-2%	?	6.3µM*
Cc1ccc(/C=N/N=C2/NC(=O)C(CC(=O)Nc3ccc(Cl)cc3)S2)o1 (stereo not drawn)	-5	-1	-1%	?	11µM*
CC1/C=C/C=C/C=C/C=C/C=C/C=C/C=C/C(OC2OC(C)C(O)C(N)C2O)CC2O[C@@](O)(CC(O)CC(O)C(O)CCC(O)CC(O)CC(=O)OC(C)[C@H](C)C1O)CC(O)C2C(=O)O (stereo partly drawn)	.	.	.	-1%	-9%
C/C(CC(=O)Nc1ccc(Cl)cc1C(F)(F)F)=N\NC(N)=S	0	11	8%	?	13µM*
CC(C)(C)c1ccc(C(=O)NNC(=S)NCC2CCCO2)cc1 (stereo not drawn)	0	-4	12%	?	4µM*
CCN(CC)CCNc1ncnc2c1[nH]c1ccc(OC)cc12	.	.	0%	-1%	23%
SMILES	Six1-Eya2 blk	CtBP-E1A blk	PKM2 act	Gal4-VP16 FLuc	RORg inh
CS(=O)(=O)c1ccc(C(=O)Nc2ccc(N3CCOCC3)cc2)c(Cl)c1	5	-6	4%	-2%	28%
Cc1cccc(NC(=S)NC2CCCC2)c1	-2	1	-1%	-15%	22%
COc1cc(/C=N/NC(=S)Nc2cccnc2)cc(OC)c1OC	-25	?	1%	1%	-1%
CCOC(=O)C(C)Sc1ncc(OC)c(Sc2ccc(Cl)cc2)n1 (stereo not drawn)	23	46	-3%	2%	-1%
O=C(Nc1ccccc1)Nc1ccc(S(=O)(=O)N2CCCCC2)cc1	-9	-8	1%	-2%	?
CCC1(C)CN=C(c2ccccc2)NC1 (stereo not drawn)	0	7	.	.	.
O=C1N/C(=C/c2ccc(N3CCOCC3)cc2)C(=O)N1Cc1ccc(F)cc1	5	-11	-1%	-16%	-26%
Clc1ccccc1/C=C/c1nc(-c2cccnc2)no1	-4	-2	-3%	0%	2µM*
COc1ccc(/C=C/C(=O)Oc2ccc(/C=N/NC(=O)c3ccccc3)cc2)cc1OC	2	-75*	-3%	3%	-31%
O=C(c1ccc2c(c1)OCCO2)C1CCN(S(=O)(=O)c2ccc(F)cc2)CC1	-1	-1	6%	13%	2%
COc1cccc(-c2nnc(NC(C)=O)o2)c1	-7	-25	-9%	?	?
Cn1cc(/C=N/NC(N)=S)c2ccccc21	-11	0	-17%	22µM*	?
Cc1[nH]n(-c2ccccc2)c(=O)c1N=Nc1cccc(S(=O)(=O)N2CCOCC2)c1	-15	0	-16%	?	7.9µM*
COc1ccc(C(C)(C)C)cc1NC(=O)c1cccc(S(=O)(=O)N2CCN(C(C)=O)CC2)c1	7	2	.	-3%	-17%
COc1cccc(NC(=S)NC(=O)Cc2ccc(Cl)cc2)c1	9	21	-7%[11.5 µM]	7.1µM*	7.1µM*
Oc1ccc(Nc2nc(-c3ccccc3F)nc3ccccc23)cc1	-11	-2	.	1%	-4%
Cc1ccc(NC(=S)NNC(=O)c2c(Cl)c(C)nn2C)cc1	0	15	0%	?	4µM*
COc1ccc(-n2c(C)cc(C(=O)CCl)c2C)cc1	-9	-4	-1%	?	13µM*
CCC(=O)NC(/C=C/c1ccccc1)c1cc([N+](=O)[O-])c2cccnc2c1O (stereo not drawn)	.	.	11%	2µM*	2.2µM*
O=S(=O)(NCc1cccc(C(F)(F)F)c1)NCc1ccccc1F	1	4	-4%	-1%	6%
Cc1ccc(-c2nc3c(c(=O)[nH]c(=O)n3Cc3ccccc3)n2Cc2ccccc2)o1	-3	-2	18µM*	1%	20%
CCCCCCCCCCCCCCC[C@@H](O)[C@H](CO)NC(C)=O	.	.	.	-1%	-11%
COc1ccc(/C=C/C(=O)OCC(=O)NCC2CCCO2)cc1 (stereo not drawn)	4	-23	0%	2%	20%
O=C(CSc1nnc(-c2ccc(F)cc2)o1)NC1CCCCC1	4	7	-3%	-4%	19%
CCN1C(=O)/C(=C\N(C(C)=O)c2ccccc2)OC1=S	2	0	0%	10µM*	7.9µM*
COc1ccc(CNC(=S)NCc2ccc(F)cc2)cc1	-7	?	2%	?	11µM*

Source: PubChem (National Center for Advancing Translational Sciences (NCATS))
